# According to PubChem BioAssay AID1159580 (chemical genetic matrix, 2015):
# About 2,000 (36%) of roughly 5,500 compounds were called active. Another 18% or so got no clear call; they are omitted. This is one part of the list. A number with no mark means an inactive call. No stated cut-off is given here; in the data, active means normalized growth mostly below about 0.91 (no sharp cut-off); inconclusive means no clear call, values can overlap the other calls; inactive means mostly above about 0.92.
# Assay: chemical genetic growth profiling, strain panel (AID 1159580);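 further: tested at 20 µM; growth read once vehicle control cultures reached saturation at 30 °C; 1 = growth at the plate median or of vehicle wells; lower values mean less growth of the strain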
# Details: S. cerevisiae deletion strains, growth OD
# [1] = locus YAR019C, strain CDC15, active compounds read low
# [2] = locus YBL105C, strain PKC1, active compounds read low
# [3] = locus YBR135W, strain CKS1, active compounds read low
# [4] = locus YBR136W, strain MEC1, active compounds read low
# [5] = locus YBR160W, strain CDC28, active compounds read low
# [6] = locus YDL017W, strain CDC7, active compounds read low
# [7] = locus YDL028C, strain MPS1, active compounds read low
# [8] = locus YDL101C, strain DUN1, active compounds read low
# [9] = locus YDL108W, strain KIN28, active compounds read low
# [10] = locus YDL132W, strain cdc53, active compounds read low
# [11] = locus YDL214C, strain PRR2, active compounds read low
# [12] = locus YDR052C, strain DBF4, active compounds read low
# [13] = locus YDR054C, strain cdc34, active compounds read low
# [14] = locus YDR226W, strain ADK1, active compounds read low
# [15] = locus YDR477W, strain SNF1, active compounds read low
# [16] = locus YER123W, strain YCK3, active compounds read low
# [17] = locus YER133W, strain GLC7, active compounds read low
# [18] = locus YFL009W, strain cdc4, active compounds read low
# [19] = locus YFL029C, strain CAK1, active compounds read low
# [20] = locus YFR003C, strain YPI1, active compounds read low
# [21] = locus YFR019W, strain FAB1, active compounds read low
# [22] = locus YFR028C, strain CDC14, active compounds read low
# [23] = locus YGR040W, strain KSS1, active compounds read low
# [24] = locus YGR052W, strain FMP48, active compounds read low
# [25] = locus YGR092W, strain DBF2, active compounds read low
# [26] = locus YHR079C, strain IRE1, active compounds read low
# [27] = locus YHR082C, strain KSP1, active compounds read low
# [28] = locus YHR205W, strain SCH9, active compounds read low
# [29] = locus YIL147C, strain SLN1, active compounds read low
# [30] = locus YJL095W, strain BCK1, active compounds read low
# [31] = locus YJL128C, strain PBS2, active compounds read low
# [32] = locus YJL157C, strain FAR1, active compounds read low
# [33] = locus YJR016C, strain ILV3, active compounds read low
# [34] = locus YJR066W, strain TOR1 (second series), active compounds read low
# [35] = locus YJR066W, strain TOR1, active compounds read low
# [36] = locus YKL048C, strain ELM1, active compounds read low
# [37] = locus YKL067W, strain YNK1, active compounds read low
# [38] = locus YKL101W, strain HSL1, active compounds read low
# [39] = locus YKL193C, strain SDS22, active compounds read low
# [40] = locus YKL203C, strain TOR2, active compounds read low
# [41] = locus YLR113W, strain HOG1, active compounds read low
# [42] = locus YLR133W, strain CKI1, active compounds read low
# [43] = locus YLR403W, strain SFP1, active compounds read low
# [44] = locus YML070W, strain DAK1, active compounds read low
# [45] = locus YMR001C, strain CDC5, active compounds read low
# [46] = locus YMR205C, strain PFK2 (second series), active compounds read low
# [47] = locus YMR277W, strain FCP1, active compounds read low
# [48] = locus YNL006W, strain LST8, active compounds read low
# [49] = locus YNL020C, strain ARK1, active compounds read low
# [50] = locus YNL161W, strain CBK1, active compounds read low
# [51] = locus YNL183C, strain NPR1, active compounds read low
# [52] = locus YNL207W, strain RIO2, active compounds read low
# [53] = locus YNL222W, strain SSU72, active compounds read low
# [54] = locus YNL307C, strain MCK1 (second series), active compounds read low
# [55] = locus YOL078W, strain AVO1, active compounds read low
# [56] = locus YOL136C, strain PFK27, active compounds read low
# [57] = locus YOR061W, strain CKA2, active compounds read low
# [58] = locus YOR119C, strain RIO1, active compounds read low
# [59] = locus YOR231W, strain MKK1, active compounds read low
# [60] = locus YOR329C, strain SCD5, active compounds read low
# [61] = locus YPL031C, strain PHO85, active compounds read low
# [62] = locus YPL153C, strain RAD53, active compounds read low
# [63] = locus YPL204W, strain HRR25, active compounds read low
# [64] = locus YPL209C, strain IPL1, active compounds read low
# [65] = locus YPL256C, strain CLN2, active compounds read low
# [66] = locus YPR025C, strain CCL1, active compounds read low
# [67] = locus YPR106W, strain ISR1, active compounds read low
# [68] = locus YPR111W, strain DBF20, active compounds read low
# [69] = strain NNK1, active compounds read low
# [70] = strain TSCII, active compounds read low
structure (smiles),measurement,setting,value
C/C(=N/Nc1nc(C(C)(C)C)cs1)c1ccc(Cl)c(Cl)c1,normalized growth,[1],0.986
same,normalized growth,[2],0.983
same,normalized growth,[3],0.994
same,normalized growth,[4],0.99
same,normalized growth,[5],0.987
same,normalized growth,[6],0.981
same,normalized growth,[7],0.996
same,normalized growth,[8],0.981
same,normalized growth,[9],0.994
same,normalized growth,[10],0.99
same,normalized growth,[11],0.919
same,normalized growth,[12],0.977
same,normalized growth,[13],0.978
same,normalized growth,[14],0.973
same,normalized growth,[15],0.944
same,normalized growth,[16],0.844
same,normalized growth,[17],0.943
same,normalized growth,[18],0.987
same,normalized growth,[19],0.981
same,normalized growth,[20],0.985
same,normalized growth,[21],0.91
same,normalized growth,[22],0.994
same,normalized growth,[23],0.945
same,normalized growth,[24],0.932
same,normalized growth,[25],0.923
same,normalized growth,"locus YHR030C, strain SLT2, active compounds read low",0.753 (active)
same,normalized growth,[26],0.759
same,normalized growth,[27],0.965
same,normalized growth,[28],0.953
same,normalized growth,[29],0.993
same,normalized growth,[30],0.839
same,normalized growth,[31],0.954
same,normalized growth,[32],0.889
same,normalized growth,[33],0.993
same,normalized growth,[34],0.835
same,normalized growth,[35],0.891
same,normalized growth,[36],0.97
same,normalized growth,[37],0.949
same,normalized growth,[38],0.98
same,normalized growth,[39],0.991
same,normalized growth,[40],0.969
same,normalized growth,[41],0.803 (active)
same,normalized growth,[42],0.933
same,normalized growth,[43],0.908
same,normalized growth,[44],0.916
same,normalized growth,[45],0.983
same,normalized growth,[46],0.97
same,normalized growth,[47],0.986
same,normalized growth,[48],0.986
same,normalized growth,[49],0.917
same,normalized growth,[50],0.99
same,normalized growth,[51],0.92
same,normalized growth,[52],0.976
same,normalized growth,[53],0.987
same,normalized growth,[54],0.899
same,normalized growth,[55],0.989
same,normalized growth,[56],0.871
same,normalized growth,[57],0.943
same,normalized growth,[58],1
same,normalized growth,[59],0.792
same,normalized growth,[60],0.981
same,normalized growth,[61],0.903
same,normalized growth,[62],0.932
same,normalized growth,[63],0.899
same,normalized growth,[64],0.987
same,normalized growth,[65],0.757 (active)
same,normalized growth,[66],0.992
same,normalized growth,[67],0.983
same,normalized growth,[68],0.974
same,normalized growth,[69],0.974
same,normalized growth,[70],0.989
Cc1cc(NC(=O)Nc2ccc3c(ccn3C)c2)sn1,normalized growth,"locus YAL040C, strain CLN3, active compounds read low",0.993
same,normalized growth,"locus YDR363W, strain ESC2, active compounds read low",1.02
same,normalized growth,"locus YER002W, strain NOP16, active compounds read low",0.992
same,normalized growth,"locus YGR078C, strain PAC10, active compounds read low",0.999
same,normalized growth,"locus YGR229C, strain SMI1, active compounds read low",1
same,normalized growth,"locus YJR075W, strain HOC1, active compounds read low",1
same,normalized growth,"locus YMR263W, strain SAP30, active compounds read low",0.968
same,normalized growth,"locus YMR307W, strain GAS1, active compounds read low",0.996
same,normalized growth,"locus YNL153C, strain GIM3, active compounds read low",1.04
same,normalized growth,"locus YNL175C, strain NOP13, active compounds read low",1.02
same,normalized growth,"locus YNL197C, strain WHI3, active compounds read low",0.983
same,normalized growth,"locus YNL224C, strain SQS1, active compounds read low",0.996
same,normalized growth,"locus YOR083W, strain WHI5 (second series), active compounds read low",1.01
same,normalized growth,"locus YPL241C, strain CIN2, active compounds read low",0.992
CC(C)(C)c1csc(NNC(=O)c2ccc(Cl)cc2)n1,normalized growth,[1],0.978
same,normalized growth,[2],0.979
same,normalized growth,[3],0.954
same,normalized growth,[4],0.981
same,normalized growth,[5],0.966
same,normalized growth,[6],0.978
same,normalized growth,[7],0.98
same,normalized growth,[8],0.968
same,normalized growth,[9],0.974
same,normalized growth,[10],0.968
same,normalized growth,[11],0.884
same,normalized growth,[12],0.984
same,normalized growth,[13],0.958
same,normalized growth,[14],0.975
same,normalized growth,[15],0.925
same,normalized growth,[16],0.795
same,normalized growth,[17],0.913
same,normalized growth,[18],0.966
same,normalized growth,[19],0.963
same,normalized growth,[20],0.982
same,normalized growth,[21],0.92
same,normalized growth,[22],0.96
same,normalized growth,[23],0.883
same,normalized growth,[24],0.923
same,normalized growth,[25],0.871
same,normalized growth,[26],0.891
same,normalized growth,[27],0.911
same,normalized growth,[28],0.882
same,normalized growth,[29],0.984
same,normalized growth,[30],0.863
same,normalized growth,[31],0.921
same,normalized growth,[32],0.885
same,normalized growth,[33],0.964
same,normalized growth,[34],0.946
same,normalized growth,[35],0.904
same,normalized growth,[36],0.892
same,normalized growth,[37],0.885
same,normalized growth,[38],0.829
same,normalized growth,[39],0.967
same,normalized growth,[40],0.958
same,normalized growth,[41],0.756 (active)
same,normalized growth,[42],0.872
same,normalized growth,[43],0.861
same,normalized growth,[44],0.814
same,normalized growth,[45],0.974
same,normalized growth,[46],0.872
same,normalized growth,[47],0.975
same,normalized growth,[48],0.982
same,normalized growth,[49],0.884
same,normalized growth,[50],0.969
same,normalized growth,[51],0.837
same,normalized growth,[52],0.96
same,normalized growth,[53],0.963
same,normalized growth,[54],0.899
same,normalized growth,[55],0.962
same,normalized growth,[56],0.868
same,normalized growth,[57],0.899
same,normalized growth,[58],0.967
same,normalized growth,[59],0.812
same,normalized growth,[60],0.97
same,normalized growth,[61],0.912
same,normalized growth,[62],0.895
same,normalized growth,[63],0.914
same,normalized growth,[64],0.966
same,normalized growth,[65],0.769 (active)
same,normalized growth,[66],0.964
same,normalized growth,[67],0.954
same,normalized growth,[68],0.949
same,normalized growth,[69],0.957
same,normalized growth,[70],0.969
